Assay results reported in ChEMBL document CHEMBL3433997, “St. Jude Leishmania screening dataset” (2016).

Key:
Type in all cases: functional
[1] = target: Solute carrier family 2, facilitated glucose transporter member 1 (Homo sapiens) (UniProt P11166); test: ST_JUDE_LEISH: Cytotoxicity at 2uM final concentration against transgenic Leishmania Mexicana promastigotes LmGLUT1 that are glucose transport deficient and complemented with the human glucose transporter GLUT1. Activity is measured by DNA content using SYBR green in vitro
Chain of Solute carrier family 2, facilitated glucose transporter member 1 (Homo sapiens) (P11166 whole entry): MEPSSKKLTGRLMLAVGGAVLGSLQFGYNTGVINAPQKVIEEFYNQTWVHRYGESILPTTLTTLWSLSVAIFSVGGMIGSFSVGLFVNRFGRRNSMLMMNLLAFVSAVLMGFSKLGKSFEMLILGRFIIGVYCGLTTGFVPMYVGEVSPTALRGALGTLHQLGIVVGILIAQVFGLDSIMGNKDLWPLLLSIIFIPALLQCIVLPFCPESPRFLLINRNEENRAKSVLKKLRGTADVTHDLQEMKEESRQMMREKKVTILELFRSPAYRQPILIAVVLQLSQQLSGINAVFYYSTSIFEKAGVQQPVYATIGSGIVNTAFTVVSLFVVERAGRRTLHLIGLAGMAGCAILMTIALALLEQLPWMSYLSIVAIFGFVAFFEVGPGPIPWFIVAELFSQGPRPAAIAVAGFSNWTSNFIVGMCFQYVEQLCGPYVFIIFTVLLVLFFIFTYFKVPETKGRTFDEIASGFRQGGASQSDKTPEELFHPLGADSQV

[2] = target: Hexose transporter 1 (Plasmodium falciparum) (UniProt O97467); test: ST_JUDE_LEISH: Cytotoxicity at 2uM final concentration against transgenic Leishmania Mexicana promastigotes LmPfHT that are glucose transport deficient and complemented with the Plasmodium falciparum hexose transporter. Activity is measured by DNA content using SYBR green in vitro
[3] = target: Glucose transporter (Leishmania mexicana) (UniProt O61059); test: ST_JUDE_LEISH: Cytotoxicity at 2uM final concentration against transgenic Leishmania Mexicana promastigotes LmGT2 that are glucose transport deficient and complemented with the L. Mexicana glucose transporter 2. Activity is measured by DNA content using SYBR green in vitro

SMILES	inhibition [1]	inhibition [2]	inhibition [3]
COc1ccc(OC)c(C=NNc2nc3ccccc3[nH]2)c1	5.98%	5.18%	3.34%
CCOc1ccccc1C(=O)N1CCc2cc3nccc(N4CCN5CCC[C@H]5C4)c3cc21	-0.64%	-0.67%	-0.44%
Cc1ccc(CNC(=O)[C@H](Cc2ccccc2)Nc2cc(C)nc(Nc3ccccc3)n2)cc1	7.2%	6.84%	4.59%
COc1ccccc1NC(=O)NC1CCN(CCCCCNC(=O)/C=C/c2ccc(Cl)c(Cl)c2)CC1	1.87%	2.75%	2.7%
c1ccc(CNCc2cccc(-c3ccc(-c4nc5ccccc5[nH]4)s3)c2)cc1	4.03%	3.45%	3.41%
Fc1ccc2[nH]c(-c3cccc(-c4ccc(CNCCN5CCNCC5)cc4)c3)nc2c1	-0.21%	-0.52%	-0.74%
O=C(COc1ccccc1Cc1ccccc1)Nc1cc(Cl)ccc1-n1cncn1	4.5%	4.62%	3.15%
Nc1nc(N)c2cc(Cc3ccc([N+](=O)[O-])cc3)cnc2n1	-2.65%	0.37%	-0.27%
FC(F)(F)c1cc(Nc2ccc(Oc3ccccc3)cc2)c2cc(-c3ccncc3)ccc2n1	-0.25%	0.41%	-0.05%
CC(C)(CNC(=O)C1CCN(CC2CCCCC2)CC1)c1nc(-c2ccc(Cl)c(O)c2)c(-c2ccncc2)[nH]1	1.84%	0.23%	2.71%
COc1cccc(-c2cccc(NC(=O)C3CCN(Cc4ccc(O)cc4)CC3)c2)c1	0.86%	0.59%	-5.2%
Cc1cc(=NN=Cc2ccccc2)c2cc(F)ccc2[nH]1	4.17%	0.79%	6.79%
COc1cc2nc(N3CCC(CNC(=O)c4ccc(OC(F)(F)F)cc4)CC3)nc(N)c2cc1OC	-0.03%	0.04%	0.16%
CCOC(=O)c1cc(=O)c2ccc(OCC#N)cc2o1	88.5%	82.1%	74.8%
O=C(Nc1ccc(OC(F)(F)F)cc1)NC1CCN(c2ccnc3ccccc23)C1 (stereo unspecified)	3.08%	2.41%	3.12%
COc1ccc2nc3cc(Cl)ccc3c(NCCc3ccccc3)c2c1	1.15%	1.24%	-0.37%
Cc1ccc(F)c(OC2CCN(c3ccc(C(=O)NC4CC4)cn3)CC2)c1	0.56%	1.76%	-3.52%
CN1CCN(c2ccc(Nc3nc(N)c4ccn(C5CCC5)c4n3)cc2)CC1	4.19%	4.27%	2.97%
CC(=O)c1nccc(C)c1N	2.66%	1.53%	2.57%

SMILES	inhibition [1]	inhibition [2]	inhibition [3]
COc1cc2nc(N3CCC(CNC(=O)c4ccc(C(C)=O)cc4)CC3)nc(N)c2cc1OC	2.39%	2.18%	3.9%
Fc1cccc(C=NN=c2cc[nH]c3ccc(C(F)(F)F)cc23)c1	9.27%	8.79%	5.06%
CN(Cc1cccc(C#N)c1)C1CCN(c2cc(NC(=O)c3cccc(F)c3)ccn2)CC1	3.81%	5.32%	4.33%
Cc1cc(N/N=C/c2cccc([N+](=O)[O-])c2)c2ccc(F)cc2n1	3.46%	2.8%	0.94%
CC(C)(C)c1ccc(/C=C/C(=O)NCCCCCN2CCC(c3c[nH]c4ccccc34)CC2)cc1	4.78%	4.13%	-1.25%
CC(C)(C)c1ccc(C(=O)Nc2cccc(Nc3c(C(=O)NCc4cccc(C(F)(F)F)c4)cnc4c(O)cccc34)c2)cc1	10.1%	8.9%	9.37%
COc1ccc2c(c1)C(C)(CCCN(C)C)C(=O)N2C (stereo unspecified)	1.02%	1.36%	2.15%
Cc1[nH]c(C)c(-c2ccc(OCc3cc(F)cc(F)c3)nc2)c(=O)c1Br	3.26%	5.62%	0.58%
Cc1ccccc1C1CCN(C2CCC(NC(=O)c3ccc(-c4ccccc4)s3)CC2)CC1 (stereo unspecified)	1.32%	0.48%	0.02%
CCCCCCNC(=O)C1Cc2c([nH]c3ccc(Br)cc23)C2(CCN(Cc3ccccc3)CC2)N1 (stereo unspecified)	45.6%	15.5%	30.9%
O=C(Nc1cccc(CN2CCCN(Cc3ncc[nH]3)CC2)c1)c1ccc2ccccc2c1	-2.43%	-3.48%	1.4%
CS(=O)(=O)Nc1ccc(OCCCCCCOc2ccc(NS(C)(=O)=O)cc2)cc1	1.48%	3.08%	2.14%
CC(=O)NC1=NC(C)(C)N(OCc2ccc(Cl)c(Cl)c2)C(NC(C)=O)=N1	-0.21%	-0.25%	-1.61%
O=C(NCCNc1ccnc(Nc2ccc(F)cc2)n1)Nc1ccccc1F	2.71%	1.86%	-2.84%
COc1ccccc1/C=C/C(=O)NC1CCC(CCN2CCc3ccc(-c4cc(C)no4)cc3CC2)CC1 (stereo unspecified)	3.11%	1.2%	9.56%
Oc1ccc(Cc2cc(Oc3c(I)cc(CCc4ncc[nH]4)cc3I)ccc2O)cc1	0.12%	1.92%	1.23%
Nc1c2c(nc3ccc(NC(=O)Cc4ccccc4)cc13)CCCC2	4.09%	5.7%	6.71%
Cc1nnsc1C(=O)Nc1cccc(-c2ccc(-c3nc4cccc(C)c4[nH]3)s2)c1	1.88%	1.77%	3.82%
